Screening results (PubChem)
Shown are actives, neighbours in structure and some others; about 19% of the full set was active somewhere.
TDP1 cell noCPT: qHTS for Inhibitors of human tyrosyl-DNA phosphodiesterase 1 (TDP1): qHTS in cells in absence of CPT; DT40 Tdp1-/- hTDP1 cells, no CPT, ATP luminescence, 48 h; Potency, µM (titrated, usually from 46.2 µM), for inactives: at the top dose activity change, negative = growth inhibition, hits mostly inhibitors; 420,000 tested, 15% active; AID 686978, 2013; also: potency is read from the fitted curve at half-maximal effect; nearly all actives have a fitted effect of over 55% in size
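Cells were dispensed at 400 per well, compounds added by pin tool, plates incubated ≥48 hr at 37 °C, then CellTiter-Glo added for 30 min at room temperature before luminescence reading. Line: DT40 Tdp1-/- complemented with hTDP1; camptothecin omitted.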
DT40 TDP1 CPT: DT40-hTDP1 cell growth loss with CPT; chicken DT40 Tdp1-/-;hTDP1 cells + 20 nM CPT, ATP luminescence, 48 h; Potency, µM (series often up to 46.2 µM), without a hit: top-dose activity change, negative = growth inhibition, actives largely listed as inhibitors; 420,000 tested, 12% active; also: potency is read from the fitted curve at half-maximal effect; nearly all actives have a fitted effect of over 55% in size
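Cell growth measured by CellTiter-Glo luminescence after a minimum 48 h, 37 C compound exposure with 20 nM CPT in Tdp1-knockout DT40 cells stably expressing hTDP1, seeded 400/well; qHTS titration format.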
IL1B secr inh: inflammasome signaling inhibition, IL-1 beta readout; 360,000 tested, 4.7% active; activity change, % at 57.5 µM; AID 743279; THP-1 LPS/ATP IL-1B secretion, AlphaLISA, 16 h; stronger effect = lower value; in the data active = activity change below about -50%; inconclusive = mostly about -30% to -49%
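Secreted IL-1B measured by AlphaLISA bead assay after 16 h compound exposure of THP-1 cells; compounds (final up to 57.5 uM) added 1 h before LPS (250 ng/mL) and ATP (1.25 mM) stimulation; lower signal means less secretion.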
ELG1 DNA repair: inhibitors of ELG1-dependent DNA repair in HEK293T cells. HEK293T ELG1-luciferase reporter, luminescence, 16 h; DNA damage induced by 5-fluorouridine. Potency, µM (highest dose often 46.1 µM), for the others: at the top dose activity change, negative = inhibition, actives largely listed as inhibitors. AID 504467. 330,000 tested, 2.3% active; also: potency is read from the fitted curve at half-maximal effect; nearly all actives have a fitted effect of over 55% in size
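Luminescence from the luciferase reporter, measured 30 min after ONE-Glo reagent at room temperature, was the read-out. Beforehand, 2,000 cells per well were exposed for 16 hr at 37 °C to 5-fluorouridine together with compound or vehicle.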
HT1080-NT tox: kills 2HG-producing HT-1080-NT fibrosarcoma cells; 360,000 tested, 1.6% active; HT-1080-NT fibrosarcoma viability, CellTiter-Glo ATP luminescence, 48 h; Potency, µM (series often up to 46.1 µM), without a hit: at the top dose activity, negative = less viability, hits mostly cytotoxic; AID 686970;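 also: NT is the 2HG producing partner of a matched IDH1 knockdown line; potency is read from the fitted curve at half-maximal effect; 0% = DMSO-treated cells and -100% = media-only wells without cells; nearly all actives have a fitted effect of over 55% in size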
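Viability by CellTiter-Glo luminescence after 48 h compound exposure at 37C of HT-1080-NT cells (750/well, RPMI, 5% FBS). % activity scaled between DMSO wells and medium-only wells, then curve-fitted and categorized by curve class.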
HT1080 IDH1KD tx: HT-1080 IDH1 knockdown cell toxicity (counter line); HT-1080 IDH1 knockdown viability, ATP luminescence, 48 h; Potency, µM (highest dose often 46.1 µM), inactives show at the top dose activity, negative = toxicity, most hits filed as cytotoxic; 360,000 tested, 2% active;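 also: potency is read from the fitted curve at half-maximal effect; 0% = DMSO wells and -100% = cell-free medium wells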
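In this qHTS, HT-1080 cells depleted of IDH1 are exposed for 48 h at 37 °C to compound titrations. Toxicity is scored from CellTiter-Glo luminescence, with DMSO as full viability and medium alone as none.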
ELG1 FLuc counter: luciferase inhibition in cell-free luciferin readout for ELG1 hits; AID 624247; cell-free firefly luciferase luminescence counter-screen, ViewLux; Potency, µM (titrated, usually from 46.1 µM), for inactives: top-dose activity change, negative = inhibition, most hits filed as inhibitors; 350 tested, 3% active; shares compounds with ELG1 DNA repair; also: potency is read from the fitted curve at half-maximal effect
ELG1 Luc conf: confirmation of human ELG1-dependent DNA repair inhibitors; shares compounds with ELG1 DNA repair; HEK293T ELG1-luciferase levels, luminescence; cells co-treated with 5-fluorouridine; Potency, µM (doses to about 46.1 µM), without a hit: top-dose activity change, negative = inhibition, hits mostly inhibitors; 670 tested, 68% active; AID 624248; also: potency is read from the fitted curve at half-maximal effect; nearly all actives have a fitted effect of over 55% in size
Target sequence (Q96QE3 whole entry, looked up): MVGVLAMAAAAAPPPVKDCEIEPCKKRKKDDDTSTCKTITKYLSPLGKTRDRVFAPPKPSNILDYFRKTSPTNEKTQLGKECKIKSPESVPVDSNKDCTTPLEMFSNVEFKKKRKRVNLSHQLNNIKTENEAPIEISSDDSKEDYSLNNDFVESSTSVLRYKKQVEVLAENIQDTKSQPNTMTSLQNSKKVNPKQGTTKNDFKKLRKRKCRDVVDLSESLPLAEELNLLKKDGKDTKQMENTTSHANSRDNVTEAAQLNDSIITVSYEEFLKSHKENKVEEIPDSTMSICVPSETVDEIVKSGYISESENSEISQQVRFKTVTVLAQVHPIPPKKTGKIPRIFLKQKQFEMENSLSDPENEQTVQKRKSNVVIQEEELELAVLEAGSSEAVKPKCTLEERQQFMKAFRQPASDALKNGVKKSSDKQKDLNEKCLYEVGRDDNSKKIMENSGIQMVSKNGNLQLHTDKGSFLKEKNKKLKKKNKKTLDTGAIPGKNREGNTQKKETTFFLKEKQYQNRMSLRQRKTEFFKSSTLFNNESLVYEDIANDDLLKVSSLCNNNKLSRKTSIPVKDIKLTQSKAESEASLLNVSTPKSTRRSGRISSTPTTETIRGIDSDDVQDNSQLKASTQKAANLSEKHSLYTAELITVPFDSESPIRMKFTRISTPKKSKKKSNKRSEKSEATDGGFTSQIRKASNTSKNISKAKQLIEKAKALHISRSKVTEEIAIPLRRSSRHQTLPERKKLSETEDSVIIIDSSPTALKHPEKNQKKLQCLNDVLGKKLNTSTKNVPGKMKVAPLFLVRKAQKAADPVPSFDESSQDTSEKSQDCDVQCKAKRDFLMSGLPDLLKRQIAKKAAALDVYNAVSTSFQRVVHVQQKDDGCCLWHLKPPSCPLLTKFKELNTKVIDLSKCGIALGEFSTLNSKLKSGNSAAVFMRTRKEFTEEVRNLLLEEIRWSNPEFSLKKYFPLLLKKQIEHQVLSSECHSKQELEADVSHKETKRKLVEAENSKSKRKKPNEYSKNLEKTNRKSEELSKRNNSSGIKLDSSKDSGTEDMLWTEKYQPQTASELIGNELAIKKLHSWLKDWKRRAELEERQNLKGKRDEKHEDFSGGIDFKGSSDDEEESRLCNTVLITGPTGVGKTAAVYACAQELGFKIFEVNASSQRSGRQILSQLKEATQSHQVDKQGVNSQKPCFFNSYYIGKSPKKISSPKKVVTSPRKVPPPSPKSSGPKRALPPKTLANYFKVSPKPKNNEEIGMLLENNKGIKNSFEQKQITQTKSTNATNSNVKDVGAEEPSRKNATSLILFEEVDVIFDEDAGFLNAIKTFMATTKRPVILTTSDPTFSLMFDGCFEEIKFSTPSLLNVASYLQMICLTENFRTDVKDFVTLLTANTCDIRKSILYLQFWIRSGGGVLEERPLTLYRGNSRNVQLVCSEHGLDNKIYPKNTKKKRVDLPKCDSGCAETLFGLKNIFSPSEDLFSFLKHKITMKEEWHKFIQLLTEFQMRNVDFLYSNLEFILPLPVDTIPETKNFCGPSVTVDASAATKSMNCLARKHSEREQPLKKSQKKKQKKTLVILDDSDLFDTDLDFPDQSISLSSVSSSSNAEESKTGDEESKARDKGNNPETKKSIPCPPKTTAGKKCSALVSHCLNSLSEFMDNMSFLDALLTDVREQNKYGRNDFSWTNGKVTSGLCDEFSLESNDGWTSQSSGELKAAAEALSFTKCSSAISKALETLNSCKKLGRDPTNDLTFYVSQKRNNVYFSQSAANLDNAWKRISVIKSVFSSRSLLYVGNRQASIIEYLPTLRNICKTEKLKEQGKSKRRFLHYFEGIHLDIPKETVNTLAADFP
ELG1 MMS Luc: inhibits ELG1-dependent repair under MMS stimulation in HEK293T cells. shares compounds with ELG1 DNA repair. HEK293T luciferase-tagged ELG1 level, MMS stimulated. Potency, µM (titrated, usually from 46.1 µM), for the others: top-dose activity change, negative = inhibition, usual class: inhibitors. 670 tested, 53% active. AID 624249; also: potency is read from the fitted curve at half-maximal effect; nearly all actives have a fitted effect of over 60% in size
ELG1 5FU viab: confirmation of ELG1 repair inhibitors: viability with 5FU; 670 tested, under 10 active; Potency, µM (doses to about 46.1 µM), without a hit: at the top dose activity change, negative = viability loss, most hits filed as cytotoxic; AID 624250; shares compounds with ELG1 DNA repair; cell viability with 5-FU, ELG1-dependent repair;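 also: ELG1-luc HEK293T cells cotreated with 5-fluorouridine at 10 µM final; potency is read from the fitted curve at half-maximal effect; viability measured 16 h after compound addition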
ELG1 MMS viab: confirmation of ELG1 repair inhibitors: viability with MMS. shares compounds with ELG1 DNA repair. Cell viability with MMS, ELG1-dependent DNA repair. Potency, µM (highest dose often 46.1 µM), without a hit: at the top dose activity change, negative = viability loss, most hits filed as cytotoxic. 670 tested, 33% active. AID 624251;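 also: ELG1-luc HEK293T cells co-treated with 10 µM MMS; potency is read from the fitted curve at half-maximal effect; viability read 16 h after compound addition; nearly all actives have a fitted effect of over 60% in size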
Cell viab unstim: counter-screen for ELG1 repair inhibitors: unstimulated cell viability; shares compounds with ELG1 DNA repair; cell viability counter-screen, unstimulated, luminescence; Potency, µM (doses to about 45.9 µM), for the others: at the top dose activity change, negative = loss of viability, actives largely listed as cytotoxic; 900 tested, 8% active; AID 624252;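 also: potency is read from the fitted curve at half-maximal effect; compound exposure lasted 16 hours before reading; nearly all actives have a fitted effect of over 55% in size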
FLuc enzyme: inhibits purified firefly luciferase, counter-screen for ELG1 hits. shares compounds with ELG1 DNA repair. AID 624253. 350 tested, 10% active. purified firefly luciferase, luminescence counter-screen. Potency, µM (titrated, usually from 57.5 µM), for the others: at the top dose activity, negative = inhibition, hits mostly inhibitors; also: potency is read from the fitted curve at half-maximal effect
Active calls of the source: *; ? = inconclusive; . = no result given; [ ] = another dose, or the depositor's remark. Unless noted, calls follow the shape of the dose curve; as a rule, active = well fitted curve in the direction sought with a large enough effect; inconclusive = small, poorly fitted or top-dose-only effect, or another doubt; inactive = no such curve, though single readings can be large; an effect the other way counts as inactive or inconclusive. Unless noted, % is scaled to controls: 0 for no effect and ±100 for the full control effect.

SMILES	TDP1 cell noCPT	DT40 TDP1 CPT	IL1B secr inh	ELG1 DNA repair	HT1080-NT tox	HT1080 IDH1KD tx	Cell viab unstim	others
Cc1ccc(S(=O)(=O)NCCC(=O)OCC(=O)NCCc2ccccc2)cc1C	1%	11%	6	1%	0%	5%	.
CCOC(=O)c1c(CN2CCOCC2)n(C)c2cc(Br)c(O)c(CN(C)C)c12	?	?	?	?	9%	0%	.
Cc1ccc(OCCNC(=O)c2cccc(S(=O)(=O)N3CCN(C)CC3)c2)cc1	?	2%	-7	8%	-4%	0%	.
CCCC(=O)Oc1ccc2[nH]c(C(=O)c3cc4ccccc4[nH]3)cc2c1	?	?	.	.	.	.	3%
CCNC(=S)NNC(=O)c1cc(-c2cccnc2)nc2ccccc12	-26%	3%	-2	?	-5%	-2%	.
CCc1c(C)nc2cc(-c3cc(OC)cc(OC)c3)nn2c1N1CCN(CCN2CCOCC2)CC1	16µM*	23µM*	?	2.6µM*	12%	1%	-6%	ELG1 Luc conf=4.4µM*;ELG1 MMS Luc=?;ELG1 5FU viab=?;ELG1 MMS viab=9%
Cc1cc(C)c(Cc2c(C)nc3c(C(=O)NCc4ccco4)cnn3c2C)c(C)c1	8.2µM*	7.3µM*	-1	7.3µM*	-1%	-5%	?	ELG1 FLuc counter=-13%;ELG1 Luc conf=?;ELG1 MMS Luc=7.1µM*;ELG1 5FU viab=-3%;ELG1 MMS viab=7.9µM*;FLuc enzyme=6%
COCCn1c(=O)c(-c2ccc(Cl)cc2)nc2cnc(OC)nc21	?	6%	.	.	.	.	.
CC(C)c1ccc(OCC(=O)Nc2c(C(=O)c3ccc(F)cc3)oc3ccccc23)cc1	-10%	-1%	.	.	.	.	.
Nc1ncnc2c1c(I)cn2C1OC(CO)C(O)C1O (stereo not given)	0.28µM*	0.49µM*	.	.	.	.	-8%	ELG1 FLuc counter=?;ELG1 Luc conf=0.4µM*;ELG1 MMS Luc=1µM*;ELG1 5FU viab=18%;ELG1 MMS viab=?;FLuc enzyme=5%
Cc1cc(C)c(S(=O)(=O)c2cccc(C)c2C)c(=O)[nH]1	-6%	11%	-2	6%	5%	2%	.
Cc1ccc(C(=O)Nc2cccc3[nH]c(C(F)(F)F)nc23)cc1	?	?	-12	?	?	-40%	?	ELG1 Luc conf=16µM*;ELG1 MMS Luc=7.9µM*;ELG1 5FU viab=-11%;ELG1 MMS viab=8.9µM*
O=C(CCN1C(=O)c2ccccc2C1=O)Nc1ccc(-c2nc3ccccc3o2)cc1	-12%	-19%	-8	?	12%	27%	?	ELG1 FLuc counter=152%;FLuc enzyme=?
Cc1c(C(C)C)c(=O)n(-c2ccc(S(=O)(=O)NCc3ccccc3)cc2)n1C	8.2µM*	?	0	1.5µM*	?	?	?	ELG1 Luc conf=?;ELG1 MMS Luc=1.3µM*;ELG1 5FU viab=-5%;ELG1 MMS viab=1.3µM*
O=C(NCCC(F)(F)F)C1Cc2c(-c3ccccc3Oc3ccccc3)ccnc2O1 (stereo not given)	?	-55%	?	.	-10%	-10%	.
CN(C)c1ccc(C(=O)OCC(=O)c2ccc[nH]2)cc1	-1%	-3%	-25	?	1%	14%	-11%
COc1ccc(-c2cc3cc4c(cc3cn2)OCO4)cc1	-18%	-20%	30	?	13%	11%	?	ELG1 FLuc counter=-2%;FLuc enzyme=0.41µM*
CC(C)(C)NC(=O)C1(C)CCC(=O)N1C1CCN(Cc2ccccc2)CC1 (stereo not given)	-4%	4%	7	.	21%	8%	.
NCCC[C@@H](N)C(=O)O	-11%	-22%	.	.	.	.	.
Cc1ccc(S(=O)(=O)NCC(=O)OCC(=O)NC(=O)NC2CCCC2)cc1	-3%	-16%	3	8%	-2%	4%	.
CCCCC[C@H](O)/C=C/[C@H]1C(=O)C=C[C@@H]1C/C=C\CCCC(=O)O	14%[4.12 µM]	12%[4.12 µM]	.	.	.	.	.
CCOc1cc(C(=O)Nc2cccc(OCC(=O)N3CCOCC3)c2)cc(OCC)c1OCC	-14%	4%	65	2.1µM*	9%	22%	-18%	ELG1 Luc conf=8.9µM*;ELG1 MMS Luc=?;ELG1 5FU viab=6%;ELG1 MMS viab=0%
Oc1ccccc1-c1cc(-c2ccccc2)n[nH]1	?	?	13	?	5%	1%	-2%
CN(C)c1ccc(CNc2ccc3c(c2)ncn3C(C)(C)C)cc1	-27%	-92%	-24	0%	-27%	?	.
CC(C)(O)C(=O)NNC(=S)Nc1cccc(C(F)(F)F)c1	9%	-22%	-10	3%	6%	-1%	.
CNC(=O)Cn1c(C)cc(=O)c2cccc(OC)c21	-2%	20%	8	20%	3%	-1%	.
